# Screens deposited in PubChem by National Center for Advancing Translational Sciences (NCATS).
# Rango complex inh: Rango-importin beta binding inhibition; Q14974; Rango CFP/YFP FRET sensor + importin beta, 45 min; Potency, µM (titrated, usually from 92.2 µM); 340,000 compounds, 0.031% hits; further: nearly all actives have a fitted effect of over 15% in size
# Target sequence (Q14974 whole entry, looked up): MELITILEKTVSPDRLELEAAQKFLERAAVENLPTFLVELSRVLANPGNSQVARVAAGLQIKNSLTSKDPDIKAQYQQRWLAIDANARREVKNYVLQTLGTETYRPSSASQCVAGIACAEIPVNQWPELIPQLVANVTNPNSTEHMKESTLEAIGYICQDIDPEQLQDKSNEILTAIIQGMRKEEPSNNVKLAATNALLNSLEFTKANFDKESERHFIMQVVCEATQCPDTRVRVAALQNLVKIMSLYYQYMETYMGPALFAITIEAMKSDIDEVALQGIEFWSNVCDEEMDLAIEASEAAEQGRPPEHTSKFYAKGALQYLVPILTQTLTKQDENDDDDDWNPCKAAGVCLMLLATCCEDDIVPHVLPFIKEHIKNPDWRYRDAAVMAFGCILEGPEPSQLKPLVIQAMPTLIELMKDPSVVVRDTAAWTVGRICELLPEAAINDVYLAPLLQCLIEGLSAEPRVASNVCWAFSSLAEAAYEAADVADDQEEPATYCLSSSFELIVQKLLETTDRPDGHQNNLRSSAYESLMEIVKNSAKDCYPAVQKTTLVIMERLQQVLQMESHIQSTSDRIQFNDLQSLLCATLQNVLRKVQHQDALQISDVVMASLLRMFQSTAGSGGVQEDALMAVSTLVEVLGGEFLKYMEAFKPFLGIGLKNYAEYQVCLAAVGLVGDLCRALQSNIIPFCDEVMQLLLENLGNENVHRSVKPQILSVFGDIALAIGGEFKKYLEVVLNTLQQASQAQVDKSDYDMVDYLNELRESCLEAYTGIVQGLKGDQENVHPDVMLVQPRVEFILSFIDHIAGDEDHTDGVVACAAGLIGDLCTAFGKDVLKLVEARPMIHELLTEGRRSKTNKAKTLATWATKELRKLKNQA
#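 Inhibition scored from the CFP 486 nm/YFP 530 nm FRET ratio 45 min after adding 0.125 microM importin beta to 50 nM Rango biosensor preincubated 5 min with compound (room temperature, PBS with DTT, Tween-20, BSA). No-importin wells as positive control.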
# KCNH2 3.1 block: inhibitors of human KCNH2 3.1 potassium channel isoform; activity change, % (tested at about 1.8 µM); 340,000 compounds, 0.95% hits; AID 720553; U2OS KCNH2 3.1, thallium flux FluxOr; stronger effect = lower value;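 active means maximum activity change below -70%; inconclusive means maximum activity change from -70% to -50%; inactive means maximum activity change above -50%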;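 further: thallium influx rate constant from kinetic fluorescence after stimulation buffer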
#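 We transduce U2OS cells with the mutant 3.1 virus, culture them overnight, load FluxOr with Red40 quencher for 45 min, then add stimulation buffer and read kinetically for 2 min to derive a normalized rate constant.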
# KCNH2 WT inh: inhibitors of human wildtype KCNH2 potassium channel; Q12809; U2OS, BacMam KCNH2, thallium flux FluxOr; stronger effect = lower value; activity change, % at 1.84 µM; 340,000 compounds, 0.37% hits;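 active means maximum activity change below -70%; inconclusive means maximum activity change between -70% and -50%; inactive means maximum activity change above -50%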
#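 U2OS cells transduced with wild-type KCNH2 virus are loaded with FluxOr dye for 45 min, and thallium flux is measured in kinetic reads before and after stimulation buffer. Rate constants are normalized to DMSO controls.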
# Rango release inh: inhibition of RanGTP-driven Rango-importin beta dissociation. O95149+P62826. Biochemical FRET Rango-importin beta, RanGTP-induced dissociation. Potency, µM (doses to about 46.1 µM). 340,000 compounds, 0.071% hits. AID 540253; further: nearly all actives have a fitted effect of over 45% in size
#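 FRET read at 45 min, room temperature: inhibitors block the CFP/YFP signal rise when RanGTP (0.6 uM Ran, 2 mM GTP, 0.2 uM RCC1) frees Rango (0.1 uM) from importin beta (0.25 uM). Pre-read after 5 min compound exposure flags interference.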
# Hits are given with their value; n = inactive; u = inconclusive; x = not tested or not shown. A selection: hits, their analogues and other compounds. The true share with any hit is near 1.3%. Unless noted, the call rests on the fitted dose curve.
SMILES,Rango complex inh,KCNH2 3.1 block,KCNH2 WT inh,Rango release inh
O=C(NCCCN1CCc2ccccc2C1)Nc1ccc(Cl)cc1,n,-87,n,n
O=C(C1=C(O)C(=O)N(CCc2ccccc2)C1c1cccs1)c1ccco1 (centres undefined),n,-124,n,n
CC(Nc1cccc(C(=O)NC2CC2)c1)c1nnc(-c2ccccc2)o1 (centres undefined),n,n,n,n
Cc1nnc(N(Cc2ccccc2)C(=O)c2cnccn2)s1,n,n,n,n
CC(OC(=O)COc1cccc2c1OC(C)(C)C2)C(=O)Nc1ccc(S(N)(=O)=O)cc1 (centres undefined),n,n,n,n
COc1ccc(NC(=O)CNCc2ccc(Cl)cc2)cc1S(=O)(=O)N1CCOCC1,n,n,n,n
CCOc1ccc(CN2CCN(C/C=C/c3ccc(OC)cc3)CC2CCO)cc1 (centres undefined),n,-88,n,n
O=C(c1cc(Sc2ccc(Cl)cc2)nc2ccccc12)N1CCN(c2ccccn2)CC1,n,-78,n,n
Oc1ccc(N=Nc2ccc3c(c2)OCCO3)c(O)c1,n,n,-73.0,n
CCC(C)(C)n1nnnc1C(c1ccc2ncccc2c1)N1CCN(c2nc3ccccc3s2)CC1 (centres undefined),n,-90,n,n
O=C(Nc1c(C(=O)N2CCC(N3CCCCC3)CC2)oc2ccccc12)c1ccc(F)cc1,n,u,n,u
COc1ccccc1OCC(=O)Nc1nc(C)c(C)s1,n,-74.6,n,n
COc1ccc(NC(=O)CN(C)S(=O)(=O)c2ccc(C)cc2)c([N+](=O)[O-])c1,u,n,-122,u
Cc1ncc(CN2CCN(Cc3ccccc3)C(CCO)C2)s1 (centres undefined),n,n,n,n
CCOc1ccccc1CN1CCNC(=O)C1CC(=O)N(C)Cc1cnccn1 (centres undefined),n,-114.5,n,n
COc1ccc(/C=N/NC(=O)c2ccncc2)cc1CN1CCN(c2ccc(F)cc2)CC1,n,-89.6,n,n
Cc1ccc(NC(=O)Nc2ccc3c(c2)OCO3)cc1F,n,n,n,n
c1ccc(C2=NCCCN2)cc1,n,n,n,n
Cc1ccc(SC[C@H](c2ccccc2)N2CCN(CC(C)C)CCC2=O)cc1,n,x,x,n
Cc1cccc(OCc2nnc(SCC(=O)NCc3ccc4c(c3)OCO4)o2)c1,x,n,n,x
Cc1noc(NS(=O)(=O)c2ccc(NC(=O)c3ccc(Cl)c(S(=O)(=O)N(C)c4ccccc4)c3)cc2)c1C,n,n,n,n
Cc1ccc(NC(=O)N2CCc3ccccc3C2)cc1,n,n,n,n
CCCNC(=O)NS(=O)(=O)c1ccc(Cl)cc1,n,n,n,n
COc1ccc(CN(C)CC(=O)Nc2cc(OC)c([N+](=O)[O-])cc2C)c(OC)c1,n,-71,n,n
Cc1ccc(-n2c3nc(=O)[nH]c(=O)c-3cc3c(C)nn(-c4ccccc4)c32)c(C)c1,n,-149,-151,n
SMILES,Rango complex inh,KCNH2 3.1 block,KCNH2 WT inh,Rango release inh
CCC(C)(C)n1nnnc1C(c1ccc2ncccc2c1)N1CCN(c2ccc(O)cc2)CC1 (centres undefined),n,n,n,n
c1cc2c(c(CC3CO3)c1CC1CO1)OCCOCCOCCOCCO2 (centres undefined),x,n,n,x
C=C(C)C1CC=C(C)/C(=N/NC(=O)c2ccc(NC(=O)CCC)cc2)C1 (centres undefined),n,-87,n,n
CSCCC(NS(=O)(=O)c1ccccc1)C(=O)Nc1nccs1 (centres undefined),n,n,n,n
CCCN1CCC(=O)N([C@H](CSc2ccc(OC)cc2)c2ccccc2)CC1,n,-93,n,n
CN(Cc1ccccc1O)CC1CCCN(CCc2ccc(Cl)cc2)C1 (centres undefined),n,-86,n,n
CCCCNC(=O)c1c(O)c2cccc3c2n(c1=O)CCC3,n,n,n,n
CC(C)C(=O)Nc1ccc(Oc2ccc3c(c2)C(=O)NC3=O)cc1,n,n,n,n
COc1ccc(CCN2CCCC(CN(C)Cc3cccc(OC)c3)C2)cc1 (centres undefined),n,-74,n,n
Cc1cc(OCC(=O)N2CCc3ccccc3C2)c2c(-c3ccccc3)cc(=O)oc2c1,n,n,-203,n
O=C(Nc1ncccc1O)c1ccc(Oc2ccccc2)cc1,n,n,n,n
Oc1ccc(/C=C/c2ccc3ccccc3n2)cc1,u,n,n,18µM
C(=C\c1ccc2ccccc2n1)/c1ccccc1,n,n,n,n
Cc1ccc(CN(C)C(=O)CC2C(=O)NCCN2CC2CCCCC2)cc1 (centres undefined),n,n,n,n
CN(C)c1ccc(/C=C(/NC(=O)c2ccccc2)C(=O)NCCCn2ccnc2)cc1,u,n,n,u
COc1ccc(CCN2CCCC(CN(C)Cc3cc(OC)ccc3OC)C2)cc1 (centres undefined),n,n,n,n
CCCCNc1c(-c2ccc(SC(C)CC)c(OC)c2)nc2ccc(Cl)cn12 (centres undefined),u,n,-238,u
CC(C)C(=O)Nc1ccc(NC(=S)NC(=O)c2ccccc2F)cc1,n,n,n,n
Cc1cc(Nc2ccccc2)nc2cc(O)ccc12,u,n,n,7.31µM
COCCNC(=O)COc1ncnc2scc(-c3ccc(F)cc3)c12,n,-112.0,n,n
COc1ccc(OC)c(S(=O)(=O)Nc2ccccc2SC)c1,n,-88,n,n
CCOC(=O)c1c(C)[nH]c(C)c1C(=O)COC(=O)c1nn(CC)c(=O)c2ccccc12,x,n,-102,x
CCCSC1=N/C(=C\c2ccc3c(c2)OCO3)C(=O)S1,u,n,n,u
CC(=O)Nc1ccc(NC(=O)C(C)OC(=O)c2c(NC(C)=O)sc(C)c2C)cc1 (centres undefined),n,n,n,n
CC(C)CC(=O)Nc1nnc(S(=O)(=O)N2CCCCCC2)s1,n,n,n,n
O=C(OCc1ccc(O)cc1)c1c(-c2ccsc2)oc2ccc(N3CCOCC3)cc12,u,n,n,u
O=C(O)CCc1ccc(-c2cccs2)n1CC1CCCO1 (centres undefined),u,n,n,5.2µM
O=C(c1cnn2c(C(F)F)cc(-c3ccccc3)nc12)N1CCN(Cc2ccc3c(c2)OCO3)CC1,u,x,n,n
CCCCNc1c(-c2ccc(SC(C)CC)c(OC)c2)nc2ccc(C)cn12 (centres undefined),u,n,n,u
CCOC1(/N=C(\C)NS(=O)(=O)c2ccc(Cl)cc2)C(C)=CC(=O)C=C1C,n,-98.6,n,n
